High-throughput results (PubChem)
An excerpt weighted towards active compounds, which were near 3.1% of everything screened.
Env fusion inh: blocks HIV Env-driven cell-cell fusion; inhibition, % at 12.3 µM; AID 651610; HeLa-JRFL Env/CEM21 cell fusion, luciferase; 360,000 compounds, 1.1% hits;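 active means mean replicate inhibition score of at least 50 and every replicate individually at or above 50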;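 further: 0% = plate neutral controls and 100% = maraviroc near 300 nM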
EWS-Fli inh: inhibitors of EWS/Fli oncoprotein transcriptional activity; 350,000 compounds, 0.67% hits; inhibition, % at 12.6 µM; A673 NR0B1-luciferase reporter, viability-normalised;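 active means mean inhibition of at least 50% after viability correction, with every replicate also passing that limit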;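 further: firefly luciferase signal divided by Alamar Blue viability fluorescence both relative to DMSO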
GSIS activator: GLuc luminescence reporter in INS-1E cells, primary screen for activators of glucose-dependent secretion of insulin; INS-1E GLuc reporter insulin secretion, 2-3 h; activation, % at 16.6 µM; 370,000 compounds, 0.61% hits; AID 743287;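 active means lowest replicate activation of at least 40%, so every replicate reaches that level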;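 further: 0% = median of neutral control wells and 100% = median of IBMX positive control wells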
miR122 inh: inhibitors of miR-122 in Huh7 cells; Huh7 miR-122 Renilla luciferase sensor, 48 h; neutral wells = 0, positive control = 100; activation (reporter increase), % at 12.5 µM; 340,000 compounds, 0.3% hits; AID 602342;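 active means mean replicate activation score at least 90 and every replicate individually at or above 90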;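 further: higher luciferase means less miR-122 activity so hits act as miR-122 inhibitors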
C2C12 statin: protects C2C12 myotubes from simvastatin toxicity | ATP luminescence, 48 h; scaled: DMSO 0, geranylgeraniol control 100 | 330,000 compounds, 0.78% hits | rescue of ATP level, % at 7.49 µM;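 active means mean ATP rescue above about 67%, or every replicate alone reaching that limit, limit read from the data, passing the limit was not always enough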;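 further: myotubes were challenged with 10 µM simvastatin during compound exposure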
PAX8 inh HTS: PAX8 transcriptional activity inhibition; RMG-I TPO-luciferase reporter, SteadyGlo, 24 h; inhibition, % at 12.6 µM; 360,000 compounds, 1.2% hits; AID 652154;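 active means mean replicate inhibition at least 60% with every replicate also reaching 60%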;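 further: luciferase light reporting Pax8 driven TPO promoter activity; plate controls were median of neutral control wells for no effect and mitoxantrone controls for full effect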
* marks the source's active call; other numbers are inactive results; [ ] = remark or other dose.

What do the screens show for `C[C@@H]1CN([C@H](C)CO)C(=O)c2cc(NS(=O)(=O)c3cn(C)cn3)ccc2O[C@@H]1CN(C)CC1CC1`?
Env fusion inh: -7[16.7 µM]; EWS-Fli inh: -13; GSIS activator: 8; miR122 inh: -7[16.7 µM]; C2C12 statin: 7; PAX8 inh HTS: -4

What do the screens show for `Cc1ccc(S(=O)(=O)N(C)C[C@@H]2Oc3ccc(NC(=O)NC4CCCCC4)cc3CC(=O)N([C@@H](C)CO)C[C@H]2C)cc1`?
EWS-Fli inh: -4; GSIS activator: -11; miR122 inh: -9[16.7 µM]; C2C12 statin: -10; PAX8 inh HTS: 14

How did Cc1ccccc1-c1cc(C(=O)Nc2sc(C(=O)OC(C)C)c(C)c2C#N)c2ccccc2n1 do in these assays?
Env fusion inh: 63*; miR122 inh: -4; C2C12 statin: -229; PAX8 inh HTS: 81*

How did CCCNC(=O)N1[C@H](CO)[C@@H]2c3ccccc3N(C(=O)NC(C)C)C[C@@H]21 do in these assays?
EWS-Fli inh: 6; GSIS activator: -1; miR122 inh: -19[16.7 µM]; C2C12 statin: -8; PAX8 inh HTS: -13

Results for C[C@@H]1CN([C@@H](C)CO)C(=O)Cc2cc(NC(=O)Nc3ccc(C(F)(F)F)cc3)ccc2O[C@@H]1CN(C)C(=O)NC1CCCCC1 ?
Env fusion inh: 9[16.7 µM]; EWS-Fli inh: 59*; GSIS activator: -11; miR122 inh: 7[16.7 µM]; C2C12 statin: -192; PAX8 inh HTS: 25

What do the screens show for `COC(=O)CSc1nnc(-c2sc3ccccc3c2Cl)o1`?
miR122 inh: -2; C2C12 statin: 7

Results for COc1ccc([C@H]2CC(=O)C=C(c3ccc(F)cc3OCc3ccccc3)C2)cc1 ?
Env fusion inh: 20; EWS-Fli inh: 14; GSIS activator: 6; miR122 inh: 10; C2C12 statin: -28; PAX8 inh HTS: 28

What do the screens show for `CCOC(=O)C(C(=O)OCC)c1cc(Br)c2noc3c2c1C(=O)c1ccccc1-3`?
miR122 inh: 2

Results for COc1ccc2c3c([nH]c2c1)[C@H](CO)N(S(=O)(=O)c1cn(C)cn1)CC31CCN(Cc2ccccc2)CC1 ?
EWS-Fli inh: -5; GSIS activator: 0

How did O=C(CCN1CCCCC1)NCC[C@H]1CC[C@H](NC(=O)C2CCOCC2)[C@@H](CO)O1 do in these assays?
Env fusion inh: 3[16.7 µM]; EWS-Fli inh: -2; GSIS activator: 0; C2C12 statin: -1; PAX8 inh HTS: -9

Results for O=C(Nc1ccccc1)c1ccc(CN2CCc3ccccc3C2)cc1 ?
Env fusion inh: 61*; EWS-Fli inh: -32; GSIS activator: -36; miR122 inh: -8; C2C12 statin: 5; PAX8 inh HTS: -2

What do the screens show for `O=C(CCN1CCC(c2ccccc2)C1)c1ccc2c(c1)OCCO2` (stereo not drawn)?
Env fusion inh: 3; EWS-Fli inh: -3; miR122 inh: 3; C2C12 statin: -6; PAX8 inh HTS: 76*

Results for Cc1ccc(S(=O)(=O)N(C)C[C@@H]2OCCCC[C@H](C)Oc3ccc(NC(=O)Nc4ccc(C(F)(F)F)cc4)cc3C(=O)N([C@@H](C)CO)C[C@H]2C)cc1 ?
Env fusion inh: 32[16.7 µM]; EWS-Fli inh: 2; GSIS activator: 16; miR122 inh: -1[16.7 µM]; PAX8 inh HTS: 32

What do the screens show for `COCC(=O)N1C[C@H](C)[C@H](OC)CN(C)C(=O)c2cc(NC(=O)NC(C)C)ccc2OC[C@H]1C`?
Env fusion inh: -15[16.7 µM]; EWS-Fli inh: 8; GSIS activator: 8; miR122 inh: -26[16.7 µM]; C2C12 statin: -16; PAX8 inh HTS: 5

How did COc1ccc2c(c1)-c1c(ssc1=S)C(C)(C)N2C(=O)CSC1=NCCS1 do in these assays?
Env fusion inh: 10; miR122 inh: -13; C2C12 statin: 21; PAX8 inh HTS: -31

How did CCCCCCCCN1C(=O)[C@H](CC(=O)NCCC(C)C)C[C@@]2(C(=O)OCC)CCCC=C12 do in these assays?
Env fusion inh: 61*; EWS-Fli inh: 10; GSIS activator: 23; PAX8 inh HTS: -9

What do the screens show for `CC(C)CNC(=O)COC(=O)c1ccccc1SCC(=O)NCC(C)C`?
Env fusion inh: 2; EWS-Fli inh: -1; GSIS activator: -5; PAX8 inh HTS: 8

How did COC(=O)C[C@H]1CC[C@H]2[C@H](COc3ccc(NC(=O)c4ccccc4OC)cc3C(=O)N2C)O1 do in these assays?
Env fusion inh: -3[16.7 µM]; EWS-Fli inh: -1; GSIS activator: 2; miR122 inh: 21[16.7 µM]; C2C12 statin: -20; PAX8 inh HTS: 23

How did Cc1ccc(NC(=O)Cc2noc3ccccc23)c(C)c1 do in these assays?
Env fusion inh: -29; GSIS activator: 12; PAX8 inh HTS: -13

Results for C[C@H]1CN([C@@H](C)CO)C(=O)Cc2cc(NC(=O)c3ccncc3)ccc2O[C@H]1CN(C)Cc1ccc(C(=O)Nc2ccccc2N)cc1 ?
Env fusion inh: -225[16.7 µM]; EWS-Fli inh: 38; GSIS activator: 12; miR122 inh: 15[16.7 µM]; C2C12 statin: -4; PAX8 inh HTS: -4

Results for Cc1ccc(C(C(=O)NC2CCCCC2)N(C(=O)c2csnn2)C2CCCC2)o1 (stereo not drawn) ?
Env fusion inh: 71*; GSIS activator: 6; miR122 inh: -15; C2C12 statin: 0

Results for COc1ccc(NC(=O)N(C)C[C@H]2OCCCC[C@H](C)Oc3ccc(NC(=O)Nc4ccc(C(F)(F)F)cc4)cc3C(=O)N([C@H](C)CO)C[C@@H]2C)cc1 ?
Env fusion inh: 6[16.7 µM]; EWS-Fli inh: 7; GSIS activator: 7; miR122 inh: -4[16.7 µM]; C2C12 statin: 7; PAX8 inh HTS: 11

Results for COC(=O)[C@H](CC(C)C)NS(=O)(=O)c1ccccc1 ?
Env fusion inh: 2; EWS-Fli inh: -5; GSIS activator: 8; miR122 inh: -2; C2C12 statin: 80*; PAX8 inh HTS: -3

What do the screens show for `Cc1ccc(NC(=O)c2cc3ccccc3oc2=N)cc1`?
Env fusion inh: -34; EWS-Fli inh: 69*; GSIS activator: 5; C2C12 statin: -11; PAX8 inh HTS: -5

What do the screens show for `C[C@H](CO)N1C[C@H](C)[C@H](CN(C)S(=O)(=O)c2ccccc2)OCCCC[C@H](C)Oc2ccc(NS(=O)(=O)c3ccc(Cl)cc3)cc2C1=O`?
Env fusion inh: -24[16.7 µM]; EWS-Fli inh: 3; GSIS activator: -22; miR122 inh: -9[16.7 µM]; PAX8 inh HTS: 84*

Results for C[C@@H]1CN([C@@H](C)CO)C(=O)c2cc(NC(=O)C3CCCCC3)ccc2O[C@@H](C)CCCCO[C@@H]1CN(C)C(=O)Nc1ccc2c(c1)OCO2 ?
Env fusion inh: 1[16.7 µM]; EWS-Fli inh: -5; GSIS activator: -3; miR122 inh: 5[16.7 µM]

Results for N#C/C(=C/c1ccc(Sc2nc3ccccc3[nH]2)o1)c1ccccc1F ?
Env fusion inh: 73*; GSIS activator: -43

How did C[C@@H]1CN([C@@H](C)CO)C(=O)c2cccc(NS(=O)(=O)c3ccc(Cl)cc3)c2O[C@H]1CN(C)Cc1ccc(Oc2ccccc2)cc1 do in these assays?
EWS-Fli inh: 0; GSIS activator: -16; miR122 inh: 9[16.7 µM]; C2C12 statin: -45

How did CCOc1ccc(NC(=O)/C(C#N)=C/c2ccc(N3CCCC3)c(C)c2)cc1 do in these assays?
Env fusion inh: -89; GSIS activator: 115*; miR122 inh: 0; PAX8 inh HTS: -35

How did Cc1ccc(OCC(=O)Nc2c3c(nn2C(C)(C)C)CS(=O)(=O)C3)cc1 do in these assays?
Env fusion inh: 58*; GSIS activator: 12; C2C12 statin: 5; PAX8 inh HTS: -11

How did Cc1noc(C)c1S(=O)(=O)N(C)C[C@@H]1Oc2ccc(NC(=O)Nc3ccc(F)cc3)cc2CC(=O)N([C@@H](C)CO)C[C@@H]1C do in these assays?
Env fusion inh: 55*[16.7 µM]; EWS-Fli inh: 3; GSIS activator: -3; miR122 inh: 19[16.7 µM]; C2C12 statin: 8; PAX8 inh HTS: 9
